Measured values reported in PubChem BioAssay (Tox21).
Results filed as inconclusive are left out. Entries that show only a call come without a potency. Calls of active or inactive are those of the source. Unless noted, calls come from the whole dose curve; as a rule, active = well fitted curve in the direction sought with a large enough effect in the repeat runs; inconclusive = weak or mixed curves; inactive = no such curve, though single readings can be large; an effect the other way counts as inactive or inconclusive.

Legend:
[1] = qHTS assay to identify small molecule agonists of the estrogen receptor alpha (ER-alpha) signaling pathway in the presence of an antagonist - cell viability counter screen (AID 1259386);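 note: series mostly up to about 92 µM; cells exposed to compounds for 22 h at 37 °C before the viability read; nearly all actives have a fitted effect of over 30% in size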
Procedure, shortened: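 Viability counter screen using VM7Luc4E2 (full-length ER-alpha, four ERE-luciferase). The cells were treated with compounds alongside ICI-182,780 10.0nM for 22hr, and live-cell protease fluorescence was quantified with CellTiter-Fluor.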

[2] = target: Progesterone receptor (Homo sapiens) (UniProt P06401); assay: qHTS assay to identify small molecule agonists of the progesterone receptor (PR) signaling pathway (AID 1346784; calls by dose curve; note: nearly all actives have a fitted effect of over 30% in size)
Procedure, shortened: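 Beta-lactamase reporter read-out: after 16 hr compound treatment at 37C and a further 2 hr at room temperature with LiveBLAzer B/G FRET substrate, fluorescence was measured in PR-UAS-bla HEK 293T cells grown in 2% charcoal-stripped serum.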

[3] = target: Progesterone receptor (Homo sapiens) (UniProt P06401); assay: qHTS assay to identify small molecule antagonists of the progesterone receptor (PR) signaling pathway (AID 1346795; active = well fitted inhibition curve with a large enough effect in the signal ratio in the repeat runs, not every such curve was filed as active; the % refers to the signal ratio)
Procedure, shortened: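 Read-out is fluorescence from the LiveBLAzer B/G FRET substrate, cleaved by a UAS-controlled beta-lactamase in PR-UAS-bla HEK293T cells after 16 hr exposure to compound plus 1 nM promegestone (final), followed by 2 hr at room temperature.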

[4] = qHTS assay to identify small molecule antagonists of the progesterone receptor (PR) signaling pathway - cell viability counter screen (AID 1346798);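 note: HEK293T PR-UAS-bla cells stimulated with the agonist R5020; series mostly up to about 92 µM; nearly all actives have a fitted effect of over 50% in size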
Procedure, shortened: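 HEK293T PR-UAS-bla, 2% charcoal-stripped FBS; 4 hr pre-plate; cpd + R5020, 16 h 37C; LiveBLAzer read first; then CellTiter-Glo 30 min RT, luminescence.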

[5] = qHTS assay to identify small molecule agonists of the progesterone receptor (PR) signaling pathway - cell viability counter screen (AID 1346799; calls by dose curve; note: nearly all actives have a fitted effect of over 45% in size)
Procedure, shortened: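 Luminescence from CellTiter-Glo, added after the beta-lactamase FRET read in the same wells, gave cytotoxicity in PR-UAS-bla HEK293T cells treated with compounds for 16 hr at 37C.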

[6] = qHTS assay to identify small molecule antagonists of the TGF-beta/Smad signaling pathway - cell viability counter screen (AID 1346824); note: nearly all actives have a fitted effect of over 50% in size
Procedure, shortened: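 Cytotoxicity counter-screen run in the same wells as the beta-lactamase Smad reporter read: CellTiter-Glo luminescence after 30 min at room temperature. HEK 293T SBE-bla cells had 5 hr compound exposure at 37 C with TGF-beta1 (0.25 ng/mL stock).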

[7] = qHTS assay to identify small molecule agonists of the TGF-beta/Smad signaling pathway - cell viability counter screen (AID 1346829); note: top concentration of the series differs between compounds; nearly all actives have a fitted effect of over 45% in size
Procedure, shortened: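 After overnight seating at 37 C and 5% CO2, reporter cells got compounds for 5 hr and FRET substrate for 2 hr; cell viability then came from CellTiter-Glo luminescence.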

[8] = qHTS assay to identify small molecule agonists of the TGF-beta/Smad signaling pathway (AID 1346859; active = well fitted activation curve with a large enough effect in the signal ratio in the repeat runs, not every such curve was filed as active; the % refers to the signal ratio; note: series mostly up to about 77 µM)
Procedure, shortened: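 SBE-bla HEK 293T, 4,000 cells/well, plated o/n; cpd in DMSO, 5 hr, 37 C/5% CO2; B/G FRET substrate 2 hr RT; ex 405, em 460/530 nm.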

[9] = target: Thyrotropin-releasing hormone receptor (Homo sapiens) (UniProt P34981); assay: qHTS assay to identify small molecule antagonists of the thyrotropin-releasing hormone receptor (TRHR) signaling pathway (AID 1346877; active = well fitted inhibition curve with a large enough effect in the repeat runs, not every such curve was filed as active; note: series mostly up to about 51 µM)
Procedure, shortened: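 Following an 18 h incubation at 37 °C and a 2 h calcium dye load, TRHR-HEK293 cells were exposed to compound (5 min, room temperature) and challenged with TRH, 1 nM final.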

[10] = target: Thyrotropin-releasing hormone receptor (Homo sapiens) (UniProt P34981); assay: qHTS assay to identify small molecule agonists of the thyrotropin-releasing hormone receptor (TRHR) signaling pathway (AID 1346891; calls by dose curve; note: series mostly up to about 58 µM)
Procedure, shortened: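 Intracellular calcium rise, read as fluorescence every second for 3 min, served as the agonist signal in dye-loaded HEK293 cells expressing TRHR; each compound ran at 15 concentrations in triplicate.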

[11] = Human pregnane X receptor (PXR) small molecule agonists, qHTS cell viability counter screen (AID 1346977); note: nearly all actives have a fitted effect of over 50% in size
Procedure, shortened: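 PXR-Luc HepG2, 2,000 cells/well, 5% charcoal-stripped FBS; 5hr settle; cpd 24hr, 37C/5% CO2; CellTiter-Fluor at 23hr, read 1hr later (fluorescence).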

[12] = Caspase-3/7 induction in HepG2 cells by small molecules, qHTS assay (AID 1346978); note: nearly all actives have a fitted effect of over 15% in size
Procedure, shortened: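 Caspase-3/7 induction was measured by Caspase-Glo 3/7 luminescence (30 min, room temperature) after a 17 hr compound exposure of wild-type HepG2 cells seeded at 2,000 per well and pre-incubated 5 hr.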

[13] = Caspase-3/7 induction in CHO-K1 cells by small molecules, qHTS cell viability counter screen (AID 1346979); note: nearly all actives have a fitted effect of over 35% in size; note: potency is the fitted concentration of half-maximal effect
Procedure, shortened: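 Cells (CHO-K1, wild type) are plated at 1,500 per well and incubated 5hr. Test compounds in DMSO are then pinned in, followed by 16hr at 37C and 5% CO2. Viability is read by CellTiter-Fluor fluorescence after 1hr.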

[14] = Caspase-3/7 induction in CHO-K1 cells by small molecules, qHTS assay (AID 1346980); note: nearly all actives have a fitted effect of over 15% in size
Procedure, shortened: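 Luminescent Caspase-Glo 3/7 read (30min, room temperature) quantified apoptosis induction. Cells were wild-type CHO-K1, treated with compound for 17hr at 37 C and 5% CO2.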

[15] = Caspase-3/7 induction in HepG2 cells by small molecules, qHTS cell viability counter screen (AID 1346981); note: nearly all actives have a fitted effect of over 30% in size; note: potency is the fitted concentration of half-maximal effect
Procedure, shortened: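 Viability determined by CellTiter-Fluor fluorescence in HepG2 wells also used for the luminescent Caspase-Glo 3/7 read. Compounds were present for 16 hr at 37 C, 5% CO2 before reagent addition.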

[16] = target: Nuclear receptor subfamily 1 group I member 2 (Homo sapiens) (UniProt O75469); assay: Human pregnane X receptor (PXR) small molecule agonists, qHTS assay (AID 1346982); note: nearly all actives have a fitted effect of over 35% in size; note: potency is the fitted concentration of half-maximal effect
Procedure, shortened: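 Compound-induced hPXR transactivation of a CYP3A4 luciferase reporter was scored in HepG2 PXR-Luc cells over 24 hr at 37 C, 5% CO2, by luminescence.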

[17] = target: Nuclear receptor subfamily 1 group I member 2 (Rattus norvegicus) (UniProt Q9R1A7); assay: Rat pregnane X receptor (rPXR) activation by small molecules, qHTS assay (AID 1346983); settings: rPXR luciferase reporter cells, One-Glo luminescence, 24 h; active compounds read high; note: nearly all actives have a fitted effect of over 20% in size
Procedure, shortened: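 Luminescent readout (One-Glo luciferase, 30 min room temperature) followed 24 hr compound treatment at 37 C of rPXR cells plated 2,000 per well and preincubated 5hr; qHTS format with compounds delivered in DMSO.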

[18] = target: Nuclear receptor subfamily 1 group I member 2 (Homo sapiens) (UniProt O75469); assay: CYP3A4 induction through human pregnane X receptor (PXR) by small molecules, qHTS assay (AID 1346984); note: nearly all actives have a fitted effect of over 40% in size
Procedure, shortened: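 Readings come from a luciferase reporter: DPX-2 cells, which are HepG2 cotransfected with PXR and a CYP3A4-promoter construct, were exposed to test compounds for 24 h at 37C before One-Glo detection.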

[19] = target: Nuclear receptor subfamily 1 group I member 2 (Homo sapiens) (UniProt O75469); assay: Human pregnane X receptor (PXR) activation by small molecules, qHTS assay (AID 1346985); note: nearly all actives have a fitted effect of over 40% in size
Procedure, shortened: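 DPX-2 cells (HepG2 co-transfected with a PXR response element and a CYP3A4-promoter luciferase construct) were seeded at 2,000 per well, rested 5 hr at 37C, then exposed to DMSO-dissolved compounds for 24 hr. Activation was read as luciferase luminescence.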

[20] = target: Acetylcholinesterase (Homo sapiens) (UniProt P22303); assay: Acetylcholinesterase (AChE) small molecule antagonists: colormetric cell-based qHTS assay (AID 1347395; calls by dose curve; note: nearly all actives have a fitted effect of over 30% in size)
Procedure, shortened: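 Colorimetric read-out: DTNB detects thiocholine released when cellular AChE in SH-SY5Y cells hydrolyses acetylthiocholine. Cells attached overnight, received compound for 30 min at 37 C, then substrate mix for 90 min at 37 C.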

Chain of Nuclear receptor subfamily 1 group I member 2 (Homo sapiens) (O75469 whole entry, looked up): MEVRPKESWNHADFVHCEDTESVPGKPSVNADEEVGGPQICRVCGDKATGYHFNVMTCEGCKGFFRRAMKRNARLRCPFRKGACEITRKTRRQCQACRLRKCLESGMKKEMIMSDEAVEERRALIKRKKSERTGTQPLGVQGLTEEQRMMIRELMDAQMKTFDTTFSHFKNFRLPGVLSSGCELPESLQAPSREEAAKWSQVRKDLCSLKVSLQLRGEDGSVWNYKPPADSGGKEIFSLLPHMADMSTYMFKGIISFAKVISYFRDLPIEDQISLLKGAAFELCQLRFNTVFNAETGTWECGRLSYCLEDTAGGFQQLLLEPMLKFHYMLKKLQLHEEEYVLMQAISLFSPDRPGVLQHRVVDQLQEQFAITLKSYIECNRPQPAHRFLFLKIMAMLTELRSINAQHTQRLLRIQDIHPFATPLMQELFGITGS
Chain of Thyrotropin-releasing hormone receptor (Homo sapiens) (P34981 whole entry, looked up): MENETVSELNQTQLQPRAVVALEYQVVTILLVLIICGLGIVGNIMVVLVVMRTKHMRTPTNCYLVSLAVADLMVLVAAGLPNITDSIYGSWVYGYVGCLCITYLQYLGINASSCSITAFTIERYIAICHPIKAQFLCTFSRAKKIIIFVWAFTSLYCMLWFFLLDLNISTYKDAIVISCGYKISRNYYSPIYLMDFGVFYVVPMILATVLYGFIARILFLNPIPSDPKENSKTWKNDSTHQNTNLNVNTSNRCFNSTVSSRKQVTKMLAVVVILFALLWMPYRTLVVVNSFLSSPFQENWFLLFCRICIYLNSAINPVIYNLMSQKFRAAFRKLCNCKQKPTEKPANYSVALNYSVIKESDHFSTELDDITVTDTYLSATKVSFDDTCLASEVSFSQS
Chain of Progesterone receptor (Homo sapiens) (P06401 whole entry, looked up): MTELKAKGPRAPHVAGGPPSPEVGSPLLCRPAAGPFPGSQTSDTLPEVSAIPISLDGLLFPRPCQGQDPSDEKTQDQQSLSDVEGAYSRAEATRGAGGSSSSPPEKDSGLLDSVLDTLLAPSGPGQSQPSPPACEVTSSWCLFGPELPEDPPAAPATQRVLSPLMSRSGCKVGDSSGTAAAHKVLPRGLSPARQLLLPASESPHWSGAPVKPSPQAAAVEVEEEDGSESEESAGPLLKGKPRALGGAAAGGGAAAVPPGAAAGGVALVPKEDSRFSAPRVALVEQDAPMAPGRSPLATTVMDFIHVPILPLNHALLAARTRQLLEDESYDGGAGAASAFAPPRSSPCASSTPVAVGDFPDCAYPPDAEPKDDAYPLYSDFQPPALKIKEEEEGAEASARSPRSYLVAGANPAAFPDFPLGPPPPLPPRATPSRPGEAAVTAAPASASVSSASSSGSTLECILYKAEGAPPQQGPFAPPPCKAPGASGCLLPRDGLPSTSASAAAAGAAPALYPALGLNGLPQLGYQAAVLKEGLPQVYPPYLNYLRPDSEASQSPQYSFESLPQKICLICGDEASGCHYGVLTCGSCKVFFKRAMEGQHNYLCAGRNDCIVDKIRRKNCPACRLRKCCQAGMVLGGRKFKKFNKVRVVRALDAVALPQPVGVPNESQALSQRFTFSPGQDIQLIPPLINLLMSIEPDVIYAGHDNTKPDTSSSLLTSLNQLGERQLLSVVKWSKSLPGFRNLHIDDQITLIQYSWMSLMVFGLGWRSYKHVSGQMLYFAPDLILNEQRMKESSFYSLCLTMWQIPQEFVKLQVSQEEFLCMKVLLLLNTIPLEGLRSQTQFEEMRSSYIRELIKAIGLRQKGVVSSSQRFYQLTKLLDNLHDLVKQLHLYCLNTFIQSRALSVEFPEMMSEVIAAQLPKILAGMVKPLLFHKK
Chain of Acetylcholinesterase (Homo sapiens) (P22303 whole entry, looked up): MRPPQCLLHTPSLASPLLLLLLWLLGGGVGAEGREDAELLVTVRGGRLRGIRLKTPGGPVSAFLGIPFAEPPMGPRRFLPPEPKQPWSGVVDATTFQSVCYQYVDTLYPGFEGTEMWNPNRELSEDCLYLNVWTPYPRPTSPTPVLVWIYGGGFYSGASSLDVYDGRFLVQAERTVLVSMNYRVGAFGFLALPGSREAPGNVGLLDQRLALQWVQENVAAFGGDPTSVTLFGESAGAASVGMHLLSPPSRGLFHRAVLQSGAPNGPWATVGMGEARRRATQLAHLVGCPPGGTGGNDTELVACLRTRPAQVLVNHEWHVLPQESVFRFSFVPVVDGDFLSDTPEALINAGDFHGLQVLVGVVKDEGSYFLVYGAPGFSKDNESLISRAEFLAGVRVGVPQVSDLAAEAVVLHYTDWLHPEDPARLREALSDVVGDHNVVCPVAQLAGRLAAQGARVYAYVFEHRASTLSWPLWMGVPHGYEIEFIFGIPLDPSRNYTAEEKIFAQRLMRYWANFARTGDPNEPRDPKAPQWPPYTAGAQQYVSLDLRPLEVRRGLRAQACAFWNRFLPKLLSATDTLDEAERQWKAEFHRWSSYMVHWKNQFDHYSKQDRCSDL
Chain of Nuclear receptor subfamily 1 group I member 2 (Rattus norvegicus) (Q9R1A7 whole entry, looked up): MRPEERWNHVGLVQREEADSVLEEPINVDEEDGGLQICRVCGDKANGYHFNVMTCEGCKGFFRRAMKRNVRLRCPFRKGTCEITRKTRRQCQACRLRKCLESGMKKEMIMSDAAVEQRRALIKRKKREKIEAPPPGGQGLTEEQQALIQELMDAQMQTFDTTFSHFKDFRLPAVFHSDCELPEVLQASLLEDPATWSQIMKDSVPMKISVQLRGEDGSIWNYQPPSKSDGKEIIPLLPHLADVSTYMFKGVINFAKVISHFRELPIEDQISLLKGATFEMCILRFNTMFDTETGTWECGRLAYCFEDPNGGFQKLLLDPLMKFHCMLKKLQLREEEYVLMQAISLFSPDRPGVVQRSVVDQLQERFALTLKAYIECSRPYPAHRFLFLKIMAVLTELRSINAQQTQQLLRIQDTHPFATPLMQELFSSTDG

SMILES | Potency [1] | Potency [2] | Potency [3] | Potency [4] | Potency [5] | Potency [6] | Potency [7] | outcome [8] | Potency [9] | outcome [10] | Potency [11] | Potency [12] | Potency [13] | Potency [14] | Potency [15] | Potency [16] | max activation [17] | outcome [18] | Potency [19] | Potency [20]
COC1CC(=C(c2cccs2)c2cccs2)C[N+](C)(C)C1 (stereo unspecified) | inactive | inactive | inactive | inactive | inactive | inactive | inactive | inactive | inactive | inactive | inactive | inactive | inactive | inactive | inactive | inactive | -1.69% (inactive) | inactive | inactive | inactive
CCc1cnc(C2=NC(C)(C(C)C)C(=O)N2)c(C(=O)O)c1 (stereo unspecified) | inactive | inactive | inactive | inactive | inactive | inactive | inactive | inactive | inactive | inactive | inactive | inactive | inactive | inactive | inactive | inactive | – | – | – | inactive
C1CS1 | inactive | inactive | inactive | inactive | inactive | inactive | inactive | inactive | inactive | inactive | inactive | inactive | inactive | inactive | inactive | inactive | – | – | – | inactive
C=CC(=O)NC(C)(C)CC(C)=O | inactive | inactive | inactive | inactive | inactive | inactive | inactive | inactive | – | inactive | inactive | inactive | inactive | inactive | inactive | inactive | – | – | – | inactive
COP(=O)(OC)OC(Br)C(Cl)(Cl)Br (stereo unspecified) | inactive | inactive | inactive | inactive | inactive | inactive | inactive | inactive | inactive | inactive | inactive | inactive | 61.2 µM (active) | inactive | inactive | 61.2 µM (active) | – | – | – | –
CN1C(=O)CN=C(c2ccccc2)c2cc([N+](=O)[O-])ccc21 | inactive | inactive | inactive | inactive | inactive | inactive | inactive | inactive | inactive | inactive | inactive | inactive | inactive | inactive | inactive | inactive | 8.45% (inactive) | inactive | – | inactive
CCOP(=S)(OCC)Oc1ccc(S(C)=O)cc1 (stereo unspecified) | inactive | inactive | inactive | inactive | inactive | inactive | inactive | inactive | inactive | inactive | inactive | inactive | inactive | inactive | inactive | 38.6 µM (active) | – | – | – | –
Clc1ccccc1 | inactive | inactive | inactive | inactive | inactive | inactive | inactive | inactive | – | inactive | – | inactive | 9.55 µM (active) | inactive | 26.9 µM (active) | 24 µM (active) | – | – | – | inactive
